Where “and” joins values, the source holds several entries; their conditions need not be identical. Equal entries are not always repeated. Screen size: about 16,000 compounds; about 2,600 (16%) were called active. About 20% were inconclusive and are not listed. Calls follow the shape of the dose curve; as a rule, active = well fitted curve in the direction sought with a large enough effect; inconclusive = small, poorly fitted or top-dose-only effect, or effect the other way; inactive = no such curve, though single readings can be large or run the other way. Only a sample is shown.
% is scaled to controls: 0 for no effect and ±100 for the full control effect.

The target of the experiment is Cytochrome P450 2D6 (Homo sapiens) (UniProt P10635). The experiment is described as follows: Cytochrome panel assay with activity outcomes. The conditions noted are these: recombinant CYP, pro-luciferin dealkylation, luminescence, p450-cyp2d6; series mostly up to 57.1 µM.
Cytochrome P450 2D6 (Homo sapiens), sequence (P10635 whole entry, looked up): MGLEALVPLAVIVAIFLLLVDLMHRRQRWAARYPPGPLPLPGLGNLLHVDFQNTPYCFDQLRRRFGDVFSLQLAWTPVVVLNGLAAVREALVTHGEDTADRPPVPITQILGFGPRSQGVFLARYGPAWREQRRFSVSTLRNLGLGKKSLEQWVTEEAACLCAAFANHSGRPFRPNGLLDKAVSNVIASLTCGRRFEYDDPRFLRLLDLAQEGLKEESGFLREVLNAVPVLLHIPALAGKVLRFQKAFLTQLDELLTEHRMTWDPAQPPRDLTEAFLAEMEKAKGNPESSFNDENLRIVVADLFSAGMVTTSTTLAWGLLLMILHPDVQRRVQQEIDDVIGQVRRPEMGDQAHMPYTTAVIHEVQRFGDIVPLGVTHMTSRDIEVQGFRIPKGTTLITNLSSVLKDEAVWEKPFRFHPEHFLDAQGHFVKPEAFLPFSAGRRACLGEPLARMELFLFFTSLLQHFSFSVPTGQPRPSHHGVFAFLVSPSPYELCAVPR
Regarding `COc1ccc(C[N+](C)(C)N)cc1OC`, the activity, negative = inhibition was 0.726% [at 11.4 µM] (inactive).
For the compound `COCCn1c(=O)c(-c2ccccc2)nc2cnc(Oc3ccccc3)nc21`, the AC50 – broadly, the concentration at which the activity in the assay is half-maximal – was “inactive”.
On the same count and under the same terms, under `COc1cccc(OCc2nnc(SCC(=O)NCc3ccco3)n2C)c1` stands “inactive”; under `O=C(CSc1nnc(CNc2ccc(F)cc2)o1)OC1CCCCC1`, “inactive”; under `CC(=O)NCCNc1ccnc(-c2ccccc2C(F)(F)F)n1`, “inactive”.
With `COc1ccc(C2(CNC(=O)/C=C/c3ccco3)CCCC2)cc1OC`, the AC50 result was “inactive”.
Still for that read-out and setting: under `NC(=O)C1(N2CCCCC2)CCN(C(=O)c2cccn3c(=O)c4cc(Cl)ccc4nc23)CC1` stands “inactive”; under `O=c1[nH]c2cc(Cl)ccc2c(O)c1-c1ccc(Oc2ccccc2)cc1`, “inactive”; under `COc1ccccc1N1CCN(C[C@@H](O)COc2cccc3ccccc23)CC1`, 794 nM (active) and 316 nM (active) and 126 nM (active).
For the compound `CC(C)n1c(=O)c2c(O)cc(=O)oc2c2ccccc21`, the AC50 result was “inactive”.
Consider `C[N+](C)(C)c1nc(N)nc2c1ncn2[C@H]1O[C@@H](CO)[C@@H](O)[C@H]1O`, for which the activity, negative = inhibition is 6.01% [at 11.4 µM] (inactive).
On the same count and under the same terms, under `Clc1ccccc1C(Nc1ncccn1)Nc1ncccn1` stands 1.87% [at 11.4 µM] (inactive).
On the same count and under the same terms, under `O=c1cc(CF)[nH]c(=S)[nH]1` stands 11.9% [at 11.4 µM] (inactive).
Consider `CC(=O)N=c1sc(S(N)(=O)=O)nn1C`, for which the activity, negative = inhibition was -0.218% [at 25.6 µM] (inactive).
On to `COc1ccccc1-c1cc(Nc2ccn[nH]2)ncn1`, for which the AC50 entry is “inactive”.
The same measure, in the same setting: under `COc1ccc(/C=N/NC(=O)C2CCN(c3ncc(C(F)(F)F)cc3Cl)CC2)cc1` stands “inactive”; under `COCCn1c(=O)c(-c2cc(F)cc(F)c2)nc2cnc(N3CCOCC3)nc21`, “inactive”.
Same read-out and setting: under `CN(C)c1ncc2nc(-c3ccccc3)c(=O)n(Cc3ccc(F)cc3)c2n1` stands “inactive”.
For the compound `CC1(C)OC(=O)NC1=O`, the AC50 entry was “inactive”.
Same read-out and setting: under `COc1cc(/C=C\C(=O)N2CCC=CC2=O)cc(OC)c1OC` stands “inactive”; under `CC(N)=NCc1cccc(CN)c1`, “inactive”.
Consider `N#Cc1ccccc1-c1ccc2ncnc(N3CCNCC3)c2c1`, for which the AC50 entry is “inactive”.
`COc1ccc(N2C(=O)NC3CC2(C)Oc2ccccc23)cc1OC` (stereo unspecified): the AC50 result was “inactive”.
As for `CCOC(=O)C(C)(C)[C@H](O)C(C)C`, the activity, negative = inhibition is 10.9% [at 11.4 µM] (inactive).
Take `CC(Sc1nnc(C(C)N(C)C)n1-c1ccc(Cl)cc1)C(=O)Nc1ccc2c(c1)OCO2` (stereo unspecified): the AC50 is 14.1 µM (active).
Consider `O=C(Oc1ccccc1)N1CCC2(CC1)CCN(c1cccc(-c3ccccc3)c1)CC2`, for which the AC50 result is “inactive”.
Still for that read-out and setting: under `CC(C)CCNC1=NCCCCC1` stands 12.6 µM (active).
Turning to `CNc1nc(C)cc(C)c1S(=O)(=O)c1ccc(Cl)cc1`, the AC50 entry was “inactive”.
In the case of `NC(=O)Nc1n[nH]c(-c2ccccc2)n1`, the activity, negative = inhibition was 9.86% [at 11.4 µM] (inactive).
`Cc1c(CCC(C)C)c(-n2ccnc2C)n2c(nc3ccccc32)c1C#N`: the AC50 entry was “inactive”.
As for `O=C(O)c1ccccc1C(=O)Nc1cc2c(cc1Br)-c1ccccc1C2=O`, the activity, negative = inhibition was 16.7% [at 11.4 µM] (inactive).
On to `Cc1nc2ccccc2nc1-c1ccc(N=[N+]([O-])c2ccc(-c3nc4ccccc4nc3C)cc2)cc1`, for which the activity, negative = inhibition was -15.4% [at 11.4 µM] (inactive).
As to `Cc1nn(-c2ccccc2)c(Cl)c1C(=O)Nc1c(C)n(C)n(-c2ccccc2)c1=O`, the AC50 entry was “inactive”.
For `CCOc1ccc(-c2nn(-c3ccccc3)cc2/C=C(\C#N)S(=O)(=O)c2ccccc2)cc1C`, the AC50 entry is “inactive”.
For `Cc1ccc(CNC(=O)C2(NC(=O)Nc3ccc(C)cc3)CCCCC2)cc1`, the AC50 entry is “inactive”.
For `CCC(C)NC(=O)NC(=O)N(C1CCCCC1)S(C)(=O)=O` (stereo unspecified), the AC50 result was “inactive”.
Regarding `CCN(CC)CCNC(=O)c1ccc(Cl)c(S(=O)(=O)Nc2ccccc2OC)c1`, the AC50 entry is “inactive”.
Same read-out and setting: under `Clc1ccc(-c2ccnc(Oc3cc(Cl)ccc3Cl)n2)cc1` stands “inactive”; under `O=[N+]([O-])c1ccc(N2CCCC2)cc1N1CCCC1`, “inactive”.
With `NCC(=O)Nc1ccc(Cl)cc1C(=O)c1ccc[nH]1`, the activity, negative = inhibition is 3.55% [at 11.4 µM] (inactive).
On to `COc1ccc(-c2nc3cnc(N4CCN(C)CC4)nc3n(CCC#N)c2=O)cc1`, for which the AC50 entry was “inactive”.
As for `Cc1cc(-c2cc(-c3ccc(Cl)cc3)nc(N)c2C#N)co1`, the AC50 result is “inactive”.
On the same count and under the same terms, under `Cc1c(C(c2cccc([N+](=O)[O-])c2O)c2c(C)n(C)n(-c3ccccc3)c2=O)c(=O)n(-c2ccccc2)n1C` stands “inactive”; under `COc1ccc2[nH]cc(CCNc3ncncc3-c3ccccc3C(F)(F)F)c2c1`, 2 µM (active); under `CNC(=O)c1sc(-c2cccnc2)nc1C`, “inactive”.
The same measure, in the same setting: under `CN1C(=O)C[C@H](c2ccccc2)C1=O` stands “inactive”.
As to `Nc1nc(-c2ccc3ccccc3c2)cc(-c2cc(-c3ccc4ccccc4c3)nc(N)n2)n1`, the activity, negative = inhibition was 1.49% [at 11.4 µM] (inactive).
Still for that read-out and setting: under `CC(C)CO/N=C1/C[C@@H](O)[C@@H](O)[C@@H]2[C@@H]3C(=O)N([C@@H](C)c4ccccc4)C(=O)[C@H]3CC[C@@H]12` stands 17.4% [at 11.4 µM] (inactive).
As for `c1csc(CNc2ncncc2-c2ccoc2)c1`, the AC50 was 15.8 µM (active).
The same measure, in the same setting: under `CC(=O)OC[C@H]1O[C@@H](O/N=C(\C)CCN2CCCc3nc(C)c(C)cc32)[C@H](OC(C)=O)[C@@H](OC(C)=O)[C@H]1OC(C)=O` stands 3.16 µM (active).
On the same count and under the same terms, under `Cc1noc2ncnc(Oc3ccc4ccccc4c3)c12` stands “inactive”; under `CCn1ncc(C(=O)Nc2cc(C)on2)c1C`, “inactive”.
The same measure, in the same setting: under `Cc1ccc(S(=O)(=O)N2CCN(S(C)(=O)=O)C2)cc1` stands “inactive”.
As to `O=[N+]([O-])c1cccc(-c2nc(-c3cccs3)c(-c3cccs3)[nH]2)c1`, the AC50 was 15.8 µM (active).
For `CCc1ncc(CO)n1Cc1cccc2ccccc12`, the activity, negative = inhibition was -6.66% [at 11.4 µM] (inactive).
The same measure, in the same setting: under `Cc1cc(C)c2c(SCc3ccc(Cl)cc3Cl)nc(N)nc2n1` stands -17.3% [at 11.4 µM] (inactive).
Consider `CCCC/C=C/C(NC(=O)c1ccc(-c2ccccc2)cc1)c1ccccc1` (stereo unspecified), for which the AC50 result is “inactive”.
The same measure, in the same setting: under `N#Cc1c(SCC(N)=O)nsc1SCc1ccccc1Cl` stands “inactive”; under `O=C(OCn1nnc2ccccc2c1=O)c1cccnc1`, “inactive”.
On the same count and under the same terms, under `CC(C)NC(=O)N1CC2(CCN(C(=O)c3cc(C(F)(F)F)cc(C(F)(F)F)c3)CC2)C1` stands 0.251 µM (active).
On the same count and under the same terms, under `COCC1C2CC[C@H]3C(OCc4ccc(F)cc4C(F)(F)F)OC[C@]4(C)[C@H]3C2=C(CN4C(=O)OC(C)(C)C)[C@H](C)C1COC` (stereo partly specified) stands “inactive”.

For the origin of these results see PubChem BioAssay AID1851 (National Center for Advancing Translational Sciences (NCATS), 2009).
